Laboratory results from PubChem BioAssay (Tox21).
Values joined by “and” are separate entries in the source; they are usually repeats but may differ in a detail not shown here. Identical values can stand only once. Results filed as inconclusive are left out. Some compounds were tested as several samples or in several runs, with calls that do not always agree. Active and inactive are the calls of the source. Calls come from the whole dose curve; as a rule, active = well fitted cell-killing curve with a large enough effect in the repeat runs; inconclusive = weak or mixed curves, or effect the other way; inactive = no such curve, though single readings can be large or run the other way.

Assay: qHTS assay to identify small molecule antagonists of the thyroid receptor (TR) signaling pathway - cell viability counter screen (AID 743064); note: nearly all actives have a fitted effect of over 50% in size
Conditions: GH3.TRE-Luc viability, CellTiter-Fluor, 24 h; series mostly up to 70.3 µM; activity change, negative = cytotoxic: at the top concentration
Text: National Center for Advancing Translational Sciences [NCATS]
NIH Chemical Genomics Center [NCGC]
U.S. Environmental Protection Agency [EPA]
National Institutes of Environmental Health Sciences [NIEHS]
National Toxicology Program [NTP]
U.S. Food and Drug Administration [FDA]
Thyroid receptor (TR), a nuclear hormone receptor, plays an important role in development, proliferation, differentiation, metabolism, brain function, and cardiovascular system. […] To profile the Tox21 10K compound library in TR signaling, a cell-based GH3-TRE-Luc assay (GH3.TRE-Luc cell line, developed by the laboratory of Dr. Albertinka J. Murk, Wageningen University) was used to measure the inhibition of TR. GH3 (rat pituitary tumor) cells stably expressing a TR activity sensor consisting of two TR response elements and a luciferase reporter gene. The cytotoxicity of the Tox21 compound library against the GH3.TRE-Luc cell line was tested in parallel by measuring the cell viability using CellTiter-Fluor assay (Promega, Madison, WI) in the same wells.
Tox21 Assay Protocol Summary:
GH3.TRE-Luc cells were dispensed at 1500 cells/4 uL/well into 1536-well white solid bottom plates using a Multidrop Combi dispenser (Thermo Fisher Scientific Inc., Waltham, MA). After the assay plates were incubated at 37 C for 4 hours, 23 nL of library compound or DMSO controls was transferred to the assay plates by a pintool station (Kalypsys, San Diego, CA), followed by addition of 1 ul of T3 (1 nM, final concentration in the wells) to stimulate TR transactivation. The assay plates were incubated at 37 C for 23.5 h, and then 1 uL of CellTiter-Fluor reagent (Promega, Madision, WI) of measuring cytotoxicity was added to each well using a Bioraptr Flying Reagent Dispenser (FRD) workstation (Beckman Coulter, Indianapolis, IN, USA). The plates were incubated at 37C and 5% CO2 for additional 30 min, and fluorescence intensity was measured by a ViewLux plate reader (PerkinElmer, Shelton, CT).
% is set by controls: 0 for no effect and ±100 for the full control effect; potency is the fitted concentration of half-maximal effect.

Row | Structure (SMILES) | activity change, negative = cytotoxic | Potency
1 | O=C(NC(Cc1cc(=O)[nH]c2ccccc12)C(=O)O)c1ccc(Cl)cc1 (stereo not given) | 21.2% (inactive) | –
2 | CC(C)c1ccc(C#N)cc1 | 10.6% (inactive) | –
3 | CCCCCCCCCCCCCCN(C)C | 0.612% [at 32.5 µM] (inactive) | –
4 | O=C1CC[C@@H](C(=O)O)N1 | 16.9% (inactive) | –
5 | CCCCCCCC(=O)OCCCCCC | 13.2% (inactive) | –
6 | CC(C)OC(=O)c1ccccc1C(=O)OC(C)C | 8.67% (inactive) | –
7 | CCC(Cl)CC(Cl)C(Cl)C(Cl)C(Cl)C(C)Cl (stereo not given) | 10.6% [at 18.2 µM] (inactive) | –
8 | CNCc1ccc(NC(=O)c2c[nH]c3c2C(=O)CCC3)cc1 | 1.88% (inactive) | –
9 | CN1C(CSCC(F)(F)F)Nc2cc(Cl)c(S(N)(=O)=O)cc2S1(=O)=O (stereo not given) | -1.08% (inactive) | –
10 | Nc1c(Cl)cc(Cl)cc1[N+](=O)[O-] | 17.3% (inactive) | –
11 | O=C1OC[C@H](Cc2cccc(O)c2)[C@H]1Cc1cccc(O)c1 | 5.59% [at 32.5 µM] (inactive) | –
12 | C=CCOC(=O)COCCC(C)C | 11.1% (inactive) | –
13 | CC(=O)NNC(C)=O | -0.0622% [at 95 µM] (inactive) | –
14 | COc1ccc(N)c([N+](=O)[O-])c1 | 10.4% (inactive) | –
15 | CCCCCCCCCCCCCCCC(=O)OCC | 26.1% (inactive) | –
16 | CCN(CC)CCNC(=O)c1cc(Cl)c(N)cc1OC | 7.84% (inactive) | –
17 | CC[C@H]1OC(=O)[C@H](C)[C@@H](O[C@H]2C[C@@](C)(OC)[C@@H](O)[C@H](C)O2)[C@H](C)[C@@H](O[C@@H]2O[C@H](C)C[C@H](N(C)C)[C@H]2O)[C@](C)(O)C[C@@H](C)/C(=N\OCOCCOC)[C@H](C)[C@@H](O)[C@]1(C)O | – | inactive and 32.1 µM (active)
18 | Nc1cccc2c(N)cccc12 | -28.2% (inactive) | –
19 | CC12CC3CC(C)(C1)CC(N)(C3)C2 | – | 29.8 µM (active)
20 | CC(C)COC(=O)c1ccc(O)cc1 | -9.35% (inactive) | –

Row | Structure (SMILES) | activity change, negative = cytotoxic | Potency
21 | CC(C)(C(=O)c1cccnc1)c1cccnc1 | -19.2% [at 32.5 µM] (inactive) | –
22 | CCN(CC)C(=O)/C(C#N)=C/c1cc(O)c(O)c([N+](=O)[O-])c1 | -6.31% (inactive) | –
23 | COc1ccc(-n2nc(C(F)F)cc2-c2ccc(S(C)=O)cc2)cc1 (stereo not given) | -18.5% (inactive) | –
24 | COC(OC)OC | 9.1% (inactive) | –
25 | CC(=O)OCC1=C(C(=O)O)N2C(=O)[C@@H](NC(=O)CSc3ccncc3)[C@H]2SC1 | -1.98% (inactive) | –
26 | CC(=O)NCCO | -2.14% (inactive) | –
27 | Nc1nc2ccc(OC(F)(F)F)cc2s1 | -24.3% (inactive) | –
28 | CCC(C)(C)C(=O)O | 4.29% (inactive) | –
29 | O=C(O)c1cccc(Oc2ccccc2)c1 | 15.2% (inactive) | –
30 | CCC(CO)(CO)CO | -0.814% [at 95 µM] (inactive) | –
31 | CC1=CC[C@@]23C[C@@H]1C(C)(C)[C@@H]2CC[C@H]3C | -5.5% (inactive) | –
32 | O=C(c1ccccc1)C1CCC1 | 4.31% (inactive) | –
33 | COc1ccc(C)cc1 | 22.4% (inactive) | –
34 | CC(C)C(=O)OCCOc1ccccc1 | 13.9% (inactive) | –
35 | CC/C=C\C/C=C\C/C=C\CCCCCCCC(=O)OCC | -6.12% [at 95 µM] (inactive) | –
36 | OCC(CO)n1cnc(-c2ccc(F)cc2)c1-c1ccnc(Oc2ccccc2)n1 | -0.576% (inactive) | –
37 | CC(C)(O)c1coc(S(=O)(=O)NC(=O)Nc2c3c(cc4c2CCC4)CCC3)c1 | 23% (inactive) | –
38 | O=[N+]([O-])C1(Br)COCOC1 | – | 17.2 µM (active)
39 | c1ccc(CNc2ncnc3c2ncn3C2CCCCO2)cc1 (stereo not given) | 8.73% (inactive) | –
40 | O=C(O)c1cccc(C[C@@H]2COc3ccc(OCc4nc5cc(F)ccc5s4)cc3[C@@H]2O)c1 | -0.263% (inactive) | –
